# Data from PubChem BioAssay AID485346 (Sanford-Burnham Center for Chemical Genomics, 2010).
# About 10,000 (3%) of roughly 330,000 compounds were called active. Only a selection was taken, and actives are over-represented in it overall. Values without a mark were called inactive.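 Rule for the calls: active = inhibition of at least 50% at 8 µM in the primary screen; inactive = the rest.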
# Target: Protein Mdm4 (Homo sapiens) + E3 ubiquitin-protein ligase Mdm2 (Homo sapiens) (UniProt O15151+Q00987)
# Assay: inhibitors of human Mdm2-MdmX association, primary screen, cell-based, luminescence, split luciferase, SaOS-2, uHTS (AID 485346)
# Settings: SaOS-2 split-luciferase Mdm2/MdmX complementation, at 8 µM, hits give high values
# Sequence of Protein Mdm4 (Homo sapiens) + E3 ubiquitin-protein ligase Mdm2 (Homo sapiens) (O15151 whole entry, looked up): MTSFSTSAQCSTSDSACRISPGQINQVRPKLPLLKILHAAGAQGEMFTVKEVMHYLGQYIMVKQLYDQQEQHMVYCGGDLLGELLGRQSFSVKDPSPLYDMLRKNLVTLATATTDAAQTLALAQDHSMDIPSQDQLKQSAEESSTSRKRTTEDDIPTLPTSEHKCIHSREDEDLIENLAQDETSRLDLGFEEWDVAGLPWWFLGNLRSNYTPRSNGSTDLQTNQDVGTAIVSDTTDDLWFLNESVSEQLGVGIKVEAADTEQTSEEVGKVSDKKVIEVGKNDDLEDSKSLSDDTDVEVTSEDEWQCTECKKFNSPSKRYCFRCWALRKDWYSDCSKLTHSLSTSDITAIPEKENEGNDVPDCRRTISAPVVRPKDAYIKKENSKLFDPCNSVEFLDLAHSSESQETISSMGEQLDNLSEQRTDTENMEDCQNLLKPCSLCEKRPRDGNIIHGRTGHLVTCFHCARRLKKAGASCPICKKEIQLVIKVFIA
# Sequence of Protein Mdm4 (Homo sapiens) + E3 ubiquitin-protein ligase Mdm2 (Homo sapiens) (Q00987 whole entry, looked up): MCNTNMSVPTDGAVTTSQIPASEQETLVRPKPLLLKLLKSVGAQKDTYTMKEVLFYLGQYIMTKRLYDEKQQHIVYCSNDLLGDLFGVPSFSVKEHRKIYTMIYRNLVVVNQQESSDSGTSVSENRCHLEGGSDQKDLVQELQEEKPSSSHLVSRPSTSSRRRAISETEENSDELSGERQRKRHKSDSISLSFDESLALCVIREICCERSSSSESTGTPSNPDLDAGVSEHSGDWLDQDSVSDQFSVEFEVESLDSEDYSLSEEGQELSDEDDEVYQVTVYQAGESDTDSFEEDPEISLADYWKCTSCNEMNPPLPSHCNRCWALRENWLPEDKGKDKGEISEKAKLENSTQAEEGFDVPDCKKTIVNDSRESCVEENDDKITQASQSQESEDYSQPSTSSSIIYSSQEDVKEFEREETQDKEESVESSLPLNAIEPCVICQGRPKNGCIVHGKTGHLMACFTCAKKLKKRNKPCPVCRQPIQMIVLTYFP
row,SMILES,inhibition
1,CCC(C)Cn1c(O)cc2nn(-c3nc4ccccc4s3)c(=O)c-2c1C (centres undefined),39.4%
2,C[C@H](NC(=O)OC(C)(C)C)c1nnc(SCC(=O)Nc2ccc(Br)cc2)o1,18.7%
3,Cc1ccc(NC(=O)CCCNC(=O)c2ccc(Cl)cc2)cc1S(=O)(=O)N1CCCCC1,14.3%
4,FC(F)(F)Oc1ccc(-c2cn3cccnc3n2)cc1,-41.1%
5,CN(Cc1ccccc1)C(=O)c1cccc(C(=O)N(C)Cc2ccccc2)c1,-13.2%
6,CSc1nsc(NC(=O)Nc2ccccc2)n1,-31.4%
7,CN(C(=O)c1cccc(NC(=O)Cc2ccc([N+](=O)[O-])cc2)c1)C1CCC1,15.3%
8,CCC1CCC2(CC1)NC(=O)N(CC(=O)Nc1ccc(OC)cc1)C2=O (centres undefined),18.6%
9,Cc1cccc(NC(=O)c2cccc(S(=O)(=O)N3CCCC3)c2)n1,-8.96%
10,CCCCCNC(=O)c1cccnc1SCC(=O)Nc1ccccc1OC,1.51%
11,NC(=O)C1CCN(C(=O)c2ccc(F)c(S(=O)(=O)N3CCOCC3)c2)CC1,-40.7%
12,O=C(/C=C/c1ccc(Cl)cc1)Nc1ccc(S(=O)(=O)Nc2ncccn2)cc1,0.48%
13,CCc1ccc2nc(N(CCCN(C)C)C(=O)c3ccc4c(c3)OCCO4)sc2c1,39.7%
14,CCOc1ccc(C(C)=O)cc1COC(=O)c1cnc(Cl)c(Cl)c1,97.4% (active)
15,COc1cccc(OCCOc2cccc(/C=N/n3cnnc3)c2)c1,-7.51%
16,O=C(CNS(=O)(=O)c1cccc(C(F)(F)F)c1)Nc1ccccc1F,-4.5%
17,Cc1ccc(-c2nnc(-c3ccc(NC(=O)c4cccs4)cc3)o2)cc1,93.9% (active)
18,CC1(c2ccccc2)NC(=O)N(CC(=O)N2CC(=O)Nc3ccccc32)C1=O (centres undefined),-7.07%
19,Cc1ccc(C(=O)/C=C/c2c(C)nn(-c3ccccc3)c2Cl)cc1,7.37%
20,Cc1cccn2c(=O)c3cc(C(=O)NCCN4CCOCC4)c(=N)n(Cc4cccnc4)c3nc12,52.7% (active)
21,Cn1c(Nc2cccc(Cl)c2)nc2ccccc21,-18.1%
22,Cc1cc(C)n2nc(C(=O)OC(C)C(=O)c3cc(C)c(C)cc3C)nc2n1 (centres undefined),1.62%
23,COc1ccc(CNc2nc(NCc3ccc(OC)cc3)c3ncn(C4CCCC4)c3n2)cc1,60.8% (active)
24,CC(=O)N/C(=C\c1ccccc1)C(=O)OC(C)C(=O)N(C)c1ccccc1 (centres undefined),19.3%
25,CN(CC(=O)Nc1c(Cl)cccc1Cl)C(=O)c1ccncc1,19.3%
26,O=C(NNc1c2ccccc2nc2ccccc12)c1cc2ccccc2cc1O,35.2%
27,O=C(CCCN1C(=O)/C(=C/c2ccco2)SC1=S)Nc1ccccc1,68.6% (active)

row,SMILES,inhibition
1,CC(=O)N(Cc1cc(=O)[nH]c2ccccc12)c1ccc(C)cc1C,15.3%
2,O=C(COC(=O)c1ccccn1)NNC(=O)c1ccc(Br)cc1,2.38%
3,CSc1nc(N)c(C#N)c(-c2ccccc2Cl)c1C#N,58.4% (active)
4,Cc1ccc(-c2nn(-c3ccccc3)cc2/C=C2\SC(=S)N(CCCCCC(=O)O)C2=O)o1,34%
5,O=C(Nc1cc(Cl)cc(Cl)c1)C(NCCCO)c1ccccc1 (centres undefined),14.1%
6,CN(C)c1ccc(-n2cccc2/C=N/n2cnnc2)cc1,18.3%
7,CCOC(=O)Nc1ccc2c(c1)N(C(=O)CCN1CCN(CCO)CC1)c1ccccc1CC2,-8.36%
8,COc1ccc(CN2C(=O)CC(Cc3ccc(C)cc3)C2=O)cc1OC (centres undefined),5.73%
9,COc1ccc(-c2cc(=O)oc3cc(OC(C)C(=O)NCC4CCC(C(=O)O)CC4)ccc23)cc1 (centres undefined),-48.8%
10,Cc1ccc(-c2cccc([C@H]3[C@@H]4C=CC[C@@H](C)[C@@H]4C(=O)N3Cc3ccccc3)c2)cc1,69.8% (active)
11,Cc1ccc(C)c(N2CCN(C(=O)CCCCCn3c(=S)[nH]c4ccc(N5CCOCC5)cc4c3=O)CC2)c1,85.6% (active)
12,CC(C)C[C@@H](CO)N1CCN(Cc2ccc(O)cc2)CCC1=O,-30.6%
13,COc1ccc(C(=O)COC(=O)c2nn(C)c(=O)c3ccccc23)c(OC)c1,3.83%
14,CCc1nc2sc3c(Cl)ncnc3c2c2c1CCCC2,64.4% (active)
15,O=C(Cc1ccc(Cl)c(Cl)c1)Nc1ccc(SC(F)F)cc1,72.9% (active)
16,C#CCOCCOCCOCCNc1nc(N2CCN(C(=O)CCCCCCCCCCNC(=O)[C@H]([C@@H](C)CC)n3cc(CCCCN=C(N)N)nn3)CC2)nc(N2CCN(C(=O)CCCCCCCCCCNC(=O)[C@H](CO)n3cc(CCCSC)nn3)CC2)n1,12.1%
17,COc1ccc(CN2[C@@H](CC(=O)O)c3cc(F)ccc3S2(=O)=O)cc1,-1.99%
18,Cn1c2c(c(=O)n(C)c1=O)C(c1cccc(F)c1)C(C#N)=C(N)O2 (centres undefined),-0.62%
19,CN(C(=O)c1cccc([N+](=O)[O-])c1)c1ccccc1C(=O)NCc1ccccc1,10.9%
20,O=c1c2cc(Br)ccc2nc(-c2cccc(Cl)c2)n1O,40.4%
21,CC(C)Cc1nc(Nc2ccc(S(=O)(=O)N3CCCC3)cc2)c2nnn(Cc3ccccc3)c2n1,68.6% (active)
22,O=S(=O)(NCc1cccnc1)c1ccc(Br)s1,1%
23,Nc1nc(COC(=O)CCC(=O)c2ccc(Cl)cc2)nc(Nc2ccccc2)n1,-9.75%
24,Cc1cc(C)cc(OCC(=O)Nc2cc(NC(=O)COc3cc(C)cc(C)c3)cc(C(=O)O)c2)c1,5.1%
25,CCc1ccc(CNC(=O)C2CCN(c3nnc(C)c4c(C)n(-c5ccc(C)cc5)nc34)CC2)cc1,89% (active)
26,CCN(CC(=O)Nc1c(F)cccc1F)C(=O)c1ccc(-c2ccccc2)cc1,-3.86%
27,O=C(O)c1cccc(NC(=O)c2cc(-c3cccc(Cl)c3)nc3ccccc23)c1,0.449%

row,SMILES,inhibition
1,O=c1oc2ccccc2c(NC2CCCCC2)c1NS(=O)(=O)c1ccc(Cl)cc1,14.1%
2,COc1ccc(C2CC(=O)Oc3ccc(C(C)(C)C)cc32)cc1 (centres undefined),21.6%
3,COC(=O)c1cccc(N(CC(=O)NCC2CCCO2)C(=O)CCC(=O)Nc2cc(C)on2)c1 (centres undefined),5.29%
4,Cc1ccc(NC(=O)c2cccc(S(=O)(=O)N3CCCc4ccccc43)c2)nc1,2.43%
5,O=C(c1cccs1)N(Cc1cc2ccccc2[nH]c1=O)CC1CCCO1 (centres undefined),-37.5%
6,Cc1cc(C(=O)Cn2cnc3cc([N+](=O)[O-])ccc3c2=O)c(C)n1CC1CCCO1 (centres undefined),-7.26%
7,CN(C)c1ccc(/C=C/C(=O)c2ccc(C(C)(C)C)cc2)cc1[N+](=O)[O-],30.9%
8,OCCNCc1cccc(OCc2ccccc2Cl)c1,20.6%
9,COc1ccc(C)cc1NC(=O)CSc1nnc2ccc(-c3ccccn3)nn12,15.8%
10,Cc1cc(=O)n2c3c(cccc13)CCC2,0.512%
11,CN(C)c1ccc(C=NCCc2ccc(S(N)(=O)=O)cc2)cc1,5.89%
12,COc1ccc(N(C(=O)c2snc(C(N)=O)c2N)C(C(=O)NC2CCCC2)c2ccco2)cc1OC (centres undefined),22.9%
13,O=C(Nc1cc(Cl)ccc1N1CCOCC1)c1ccc(N2CCCC2=O)cc1,12.9%
14,O=C(Cc1ccc(-c2ccccc2)cc1)NC(c1ccccc1)c1ccccc1,6.83%
15,Cc1ccc(S(=O)(=O)N(C)C)cc1NC(=O)/C=C/c1cccs1,30.7%
16,COc1ccc(CC(=O)N/N=C(\C)c2ccccn2)cc1,56.7% (active)
17,CC1O[C@@H](OC2C(O)C(C)O[C@H](OC(=O)[C@]34CCC(C)(C)C[C@H]3C3=CCC5[C@@]6(C)CC(O)C(O[C@@H]7OC(CO)C(O)[C@@H](O)[C@@H]7O)[C@@](C)(C(=O)O)C6CC[C@@]5(C)[C@]3(CO)CC4)C2O[C@H]2OC(C)[C@@H](O[C@@H]3OCC(O[C@@H]4OC(CO)C(O)[C@H](O)C4O)[C@@H](O)[C@@H]3O)[C@H](O)C2O)C(O)C(O)C1O (some centres undefined),-20.6%
18,CCOc1cc(N2CCOCC2)c(OCC)cc1NC(=O)COc1cccc2cccnc12,90.6% (active)
19,Cc1ccc(S(=O)(=O)c2c(COC(=O)c3cccc(Cl)c3)c(-c3ccccc3)nn2C)cc1,7.27%
20,N#C/C(=C\c1ccc(-c2cccc([N+](=O)[O-])c2)o1)C(=O)NCCN1CCOCC1,10.3%
21,CCCC[C@@H]1CN=C(N)N1CCc1cc(C(F)(F)F)cc(C(F)(F)F)c1,68.1% (active)
22,CCC(=O)N(CCc1ccccc1)Cc1cc2cc(C)ccc2[nH]c1=O,-5.57%
23,CC1CCCCC1NC(=O)/C(C#N)=C/C=C/c1ccccc1[N+](=O)[O-] (centres undefined),99.6% (active)
24,Cc1nnc(NC(=O)Nc2ccc(Cl)c(Cl)c2)s1,95.2% (active)
25,COc1ccc(-c2cc(C(=O)NCCCN3CCCC3=O)c3ccccc3n2)cc1OC,8.93%
